The whole screen tested about 350,000 compounds, of which about 5,500 (1.6%) were called active.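 Rule for the calls: active = significant combined selectivity score with lowered wild-type GFP, culture density cut under 30%, mutant RFP and density less affected; inactive = any of these conditions unmet.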 The full list was thinned out, with actives kept by preference.
Assay: reduced GFP signal of wild-type E. coli, primary screen, bacterial rRNA inhibitor project, GFP/RFP fluorescence, OD600, single point (AID 720706)
Conditions: E. coli WT GFP vs humanized-ribosome RFP mutants, 24 h; GFP signal change (wild-type ribosome): stronger effect = lower value, DMSO median 0, no signal -100; OD600 change: measured here: OD600 growth, DMSO median 0, no signal -100; RFP signal change: measured here: RFP humanized mutant strains, DMSO median 0, no signal -100, concentration not given here

Row | SMILES | GFP signal change (wild-type ribosome) | OD600 change [%] | RFP signal change [%]
1 | O=C(C[C@@H]1C[C@@H]2c3cc(NC(=O)c4ccc5c(c4)OCO5)ccc3O[C@@H]2[C@H](CO)O1)NCC1CC1 | -0.47% (inactive) | -2.45 | 1.83
2 | CCN(CC)C(=O)c1sc2nc(-c3ccccc3)ccc2c1N | -15.6% (active) | -3.66 | 4.88
3 | O=C(Nc1ccccc1)Oc1cccc2cccnc12 | 7.63% (inactive) | 14.2 | 1.55
4 | C[C@H](CO)N1C[C@H](C)[C@@H](CN(C)S(=O)(=O)c2ccc(Cl)cc2)Oc2ccc(NS(=O)(=O)c3cccs3)cc2CC1=O | -3.83% (inactive) | -15.4 | 2.4
5 | Cc1ccc2c(c1)C1C[N+](C)(CC(=O)c3ccccc3)CCC1N2C(=O)c1ccccc1Cl (stereo not given) | -33.1% (active) | -36.3 | 20.4
6 | O=C(CCCO)N/N=C/c1cc(Br)ccc1O | -15.6% (active) | 11.6 | 1.76
7 | O=C(C[C@H]1CC[C@@H](NC(=O)Cc2ccccn2)[C@H](CO)O1)NCCc1ccccc1 | -0.355% (inactive) | -12 | -1.51
8 | COc1cccc(CN2CC3(CN(Cc4ccccn4)C3)c3c([nH]c4cc(OC)ccc34)[C@@H]2CO)c1 | 0.969% (inactive) | 8.73 | 5.99
9 | CN1c2ccc(Br)cc2[C@@H]2[C@@H](CCN2C(=O)C2CCCC2)[C@H]1CO | -37% (inactive) | -68.3 | 0.745
10 | Cc1ccc(NC(=O)COC(=O)C2C3CC4OC(=O)C2C4C3)cc1Cl (stereo not given) | -1.3% (inactive) | -3.04 | -5.78
11 | CN(Cc1ccccc1F)C[C@H]1[C@@H](c2ccccc2)[C@@H](CO)N1S(C)(=O)=O | -3.23% (inactive) | -1.8 | -1.06
12 | CC(C)[C@@H]1COCc2cnnn2CCC[C@H](C)C(=O)N1 | 1.6% (inactive) | 7.64 | 1.53
13 | CCS(=O)(=O)Nc1ccc2c(c1)C(=O)N(C)[C@@H]1CC[C@H](CC(=O)N3CCCCC3)O[C@@H]1CO2 | -0.591% (inactive) | -4.1 | -3.67
14 | COC(=O)c1cc2c(N)c(C(=O)c3ccc(Cl)cc3)sc2nc1C(OC)OC | 19.9% (inactive) | 8.88 | 2.24
15 | O=C([C@@H]1[C@@H](CO)[C@@H]2Cn3c(ccc(C4=CCCCC4)c3=O)[C@H]1N2Cc1nccs1)N1CCCCC1 | -2.47% (inactive) | 3.59 | 1.3
16 | Cc1cccc(CN2CCN(C3CN(Cc4cn(Cc5ccccc5F)nn4)S(=O)(=O)C3)CC2)c1 (stereo not given) | 6% (inactive) | 11 | -3.05
17 | CCC(=O)Nc1ccc2c(c1)OC[C@@H](C)N(CC1CC1)C[C@H](C)[C@H](OC)CN(C)C2=O | 1.22% (inactive) | -0.6 | -0.045
18 | CC(C)C[C@H](NC(=O)N1CCn2c1nc1ccccc12)C(=O)NC1CC1 | 0.495% (inactive) | 2.23 | -1.23
19 | CCCNC(=O)N1C[C@H]2[C@@H](c3ccccc31)[C@H](CO)N2C(=O)NC(C)C | 2.8% (inactive) | 10.8 | 1.99
20 | COCCNc1nc(-c2ccccc2)nc2c1oc1ccccc12 | -38% (inactive) | -50.5 | -2.59

Row | SMILES | GFP signal change (wild-type ribosome) | OD600 change [%] | RFP signal change [%]
21 | COc1ccc2c3c(n(C)c2c1)[C@H](CO)NCC31CN(Cc2cc(F)ccc2F)C1 | -2.04% (inactive) | 1.28 | 1.51
22 | O=C(Nc1ccccc1)N1C[C@H]2[C@@H](c3ccccc31)[C@H](CO)N2Cc1ccc(F)cc1 | -4.61% (inactive) | -3.58 | 0.773
23 | CC(C)NC(=O)N(C)C[C@H]1Oc2ncc(C#CC3(O)CCCC3)cc2C(=O)N([C@H](C)CO)C[C@@H]1C | 2.98% (inactive) | 9.89 | 0.31
24 | Cc1cccc(CSc2nc3c(c(=O)n2C)SCC3)c1 | -33.5% (active) | -21 | -2.49
25 | CCCCn1c(-c2cccc(C)c2)nc2cc3[nH]c(=O)c(C(C)C)nc3cc21 | -29.5% (inactive) | -62 | 13.5
26 | CSc1ccc(CN(C)CC(=O)NCc2ccc(F)cc2)cc1 | -30.9% (active) | -24.5 | -8.04
27 | COc1ccc(C2=NN(C(=O)c3cccnc3)C(c3ccccc3)C2)cc1 (stereo not given) | -23.4% (active) | 3.3 | 3.54
28 | C[C@H](CO)N1C[C@H](C)[C@@H](CN(C)S(C)(=O)=O)Oc2ccc(NC(=O)Nc3ccc4c(c3)OCO4)cc2CC1=O | -0.075% (inactive) | 5.52 | 1.12
29 | CCCCCn1nnnc1-c1nc2cc3ccccc3cc2[nH]c1=O | -19.2% (active) | -5.54 | 8.22
30 | COc1ccc(-c2n[nH]c3c2CN(C(=O)c2ccc(F)cc2)CC3)cc1 | -24% (active) | -10.1 | -0.0738
31 | COc1cc(CN2CC3(CN(S(=O)(=O)c4cccs4)C3)c3c(n(C)c4cc(OC)ccc34)[C@H]2CO)cc(OC)c1 | 4.45% (inactive) | -5.95 | -2.78
32 | Cc1ccc(S(=O)(=O)N(C)C[C@@H]2OCCCC[C@@H](C)Oc3ccc(NC(=O)C4CCCCC4)cc3C(=O)N([C@H](C)CO)C[C@H]2C)cc1 | -2.75% (inactive) | -2.24 | 1.84
33 | Cc1ccccc1-c1ccc([C@H]2[C@H](CO)N3C(=O)CN(C(=O)c4cccnc4)C[C@@H]23)cc1 | -0.83% (inactive) | -6.48 | 5.21
34 | Cc1nn(-c2ccccc2)c(C)c1/C=N/NC(=O)CSc1nc2ccccc2c(=O)n1-c1ccccc1 | 14.9% (inactive) | 17.7 | -2.02
35 | Cc1noc(C)c1S(=O)(=O)Nc1ccc2c(c1)C(=O)N([C@H](C)CO)C[C@H](C)[C@H](CN(C)S(=O)(=O)c1cn(C)cn1)OCCCC[C@@H](C)O2 | -2.25% (inactive) | -4.58 | -3.75
36 | COc1ccc(C(=O)NC(=S)NC2CCCCC2)cc1 | -49.8% (inactive) | -73.1 | -12.9
37 | CC(C)NC(=O)Nc1ccc2c(c1)CC(=O)N([C@@H](C)CO)C[C@@H](C)[C@H](CN(C)Cc1ccc(C(F)(F)F)cc1)O2 | 2.02% (inactive) | -34.5 | -0.097
38 | Cn1cc(CCC(=O)NCc2ccc3c(c2)OCO3)c2ccccc21 | -21.5% (active) | -10.6 | 2.95
39 | COc1ccc(CCNC(=O)CN(c2ccccc2)S(C)(=O)=O)cc1 | 4.81% (inactive) | 11.8 | 2.52
40 | CC(=O)NC(c1ccccc1)c1nc(-c2ccccc2C)cs1 (stereo not given) | 6.39% (inactive) | 1.11 | 0.505

Row | SMILES | GFP signal change (wild-type ribosome) | OD600 change [%] | RFP signal change [%]
41 | Cc1noc(C)c1NC(=O)Nc1ccc2c(c1)C(=O)N([C@H](C)CO)C[C@@H](C)[C@@H](CN(C)Cc1ccncc1)OCCCC[C@H](C)O2 | 0.824% (inactive) | 10.7 | -1.14
42 | C[C@H]1CCCCO[C@H](CN(C)C(=O)Nc2ccccc2)[C@@H](C)CN([C@@H](C)CO)C(=O)c2cc(NC(=O)c3ccncc3)ccc2O1 | -0.767% (inactive) | -2.38 | -0.401
43 | CN1C(=O)c2cc(NC(=O)c3ccc(Cl)cc3)ccc2OC[C@H]2O[C@H](CC(=O)O)CC[C@H]21 | 1.69% (inactive) | 1.68 | -1.26
44 | Cc1ccc(S(=O)(=O)N(C)C[C@@H]2Oc3c(NS(=O)(=O)c4ccc(F)cc4)cccc3C(=O)N([C@@H](C)CO)C[C@H]2C)cc1 | -1.93% (inactive) | 3.45 | 0.647
45 | O=C1Oc2ccccc2C(=O)/C1=C/c1ccccc1O | -24% (active) | -16.1 | -3.67
46 | CO[C@@H](CN(C)C(=O)c1cnccn1)[C@H](C)CN([C@H](C)CO)S(=O)(=O)c1ccc(C)cc1 | 1.87% (inactive) | 2.69 | -1.48
47 | COc1cccc(-c2noc(C3CCCN(C(=O)c4ccc(F)cc4)C3)n2)c1 (stereo not given) | -16% (inactive) | -14.3 | 1.71
48 | COc1cccc(NC(=O)C2CCCN(c3ncnc4c3nc3n4CCCCC3)C2)c1 (stereo not given) | -27.7% (inactive) | -29.9 | -2.84
49 | COc1ccc(S(=O)(=O)N(C)C[C@@H]2Oc3ccc(NC(=O)CCC(F)(F)F)cc3C(=O)N([C@@H](C)CO)C[C@@H]2C)cc1 | 2.48% (inactive) | 3.34 | -0.798
50 | COc1ccc(-c2csc(Nc3cccc(C)n3)n2)cc1OC | -3.87% (inactive) | -21.5 | 23
51 | Cc1ccc(-n2c(SCC(=O)Nc3ncc(Cl)cc3Cl)nc3ccccc32)cc1 | -23.3% (inactive) | -16.7 | 11.6
52 | CCOC(=O)c1c(N)sc2c1CCCC2=O | 1.16% (inactive) | -0.897 | -0.662
53 | COc1cc(OC)c(OC)cc1CN1CCN(C(=O)c2cccc3ccccc23)CC1 | 9.36% (inactive) | 7.23 | 0.512
54 | CCC(=O)Nc1ccc2c(c1)nc(CCN1CCN(c3ccccn3)CC1)n2C | 4.56% (inactive) | 7.29 | 1.64
55 | Nc1ccc(N=Nc2ccccc2Cl)c(N)n1 | -31.4% (active) | -18.6 | -5.26
56 | O=C(Nc1ccc2c(c1)OCO2)C1CC1(Cl)Cl (stereo not given) | -1.64% (inactive) | 3.17 | -2.98
57 | CC(=O)Nc1ccc(C=Cc2ccc([N+](=O)[O-])cc2)cc1 | 2.45% (inactive) | 3.79 | -1.71
58 | COc1ccc(NC(=O)Nc2ccc3c(c2)C(=O)N([C@H](C)CO)C[C@@H](C)[C@H](CN(C)CC2CCCCC2)OCCCC[C@@H](C)O3)cc1 | 2.06% (inactive) | -1.06 | 2.56
59 | O=C(COc1ccc(Cl)cc1Cl)N/N=C/c1ccccn1 | -7.74% (inactive) | -28.8 | 0.0022
60 | COCCNc1cc(-c2ccccc2)nc2cc(-c3cccc(F)c3)nn12 | -14.8% (active) | 8.3 | -4.74

From PubChem BioAssay AID720706 (Broad Institute, 2013)
